What all share (assay): NCI-60 one-dose screen, 48 h (100 = growth as untreated, 0 = no growth, -100 = all killed)
What all share (settings): 10 µM unless noted

Assay [1] relates to HCT-15 colon.
In assay [2] the test system is HT29 colon.
For assay [3], the system named is SNB-75 CNS.
Assay [4] concerns U251 CNS.
Assay [5] concerns PC-3 prostate.
For assay [6], the system named is SK-MEL-5 melanoma.
The test system of assay [7] is UACC-62 melanoma.
In assay [8] the test system is LOX IMVI melanoma.
Assay [9] has as its system SK-MEL-28 melanoma.
Assay [10] relates to SK-MEL-2 melanoma.
Assay [11] concerns EKVX NSCLC.
In assay [12] the test system is SN12C renal.
For assay [13], the system named is UO-31 renal.
Assay [14] relates to TK-10 renal.
In assay [15] the test system is ACHN renal.
Assay [16] concerns CAKI-1 renal.
Assay [17] deals with A498 renal.
Assay [18] relates to CCRF-CEM leukemia.
The subject of assay [19] is MOLT-4 leukemia.
Assay [20] relates to SNB-19 CNS.

Where “and” joins values, the source holds several entries; their conditions need not be identical. Equal values may be shown once. About 83,000 compounds went through this panel and 20% of them were active in at least one assay; those are over-represented in the sample as a whole.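 Assay: single dose, 48 h. Readout: percent growth (0 = no net growth; negative = cell death). Active: <10.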 Calls of active or inactive are those of the source.

Regarding `Cc1nc(Nc2ccc(Cl)cc2)c2cnn(-c3ccccc3)c2n1`, the growth in [1] is 94.8% (inactive); in assay [2], 97.2% (inactive); in assay [3] it was 86.6% (inactive); in assay [4], 98.8% (inactive); in assay [5] it was 99.6% (inactive); in assay [6], 94.4% (inactive). For the same compound, the growth was 100% (inactive) in assay [7]; 97.9% (inactive) in assay [8]; 102% (inactive) in assay [9]; 100% (inactive) in assay [10]; 91.3% (inactive) in assay [11]; 102% (inactive) in assay [12]. In addition, the growth in [13] was 94.6% (inactive); in assay [14], 95.4% (inactive); in assay [15] it was 105% (inactive); in assay [16], 96.3% (inactive); in assay [17], 83.5% (inactive); in [18], 26.1% (inactive). Also, the growth in assay [19] was 106% (inactive).
As for `CCOC(=O)c1ccc(C(=N)N)cc1`, the growth in assay [1] is 103% (inactive); in [2] it was 106% (inactive); in assay [3] it was 100% (inactive); in [4], 100% (inactive); in [5], 89.6% (inactive); in assay [6], 107% (inactive). The growth in assay [7] was 108% (inactive); in [8], 97.9% (inactive); in assay [9], 120% (inactive); in assay [10], 113% (inactive); in assay [12], 117% (inactive); in [13] it was 91.8% (inactive). The growth in assay [14] is 105% (inactive); in [15] it was 126% (inactive); in assay [16], 97.6% (inactive); in assay [17], 98.6% (inactive); in [18], 103% (inactive); in assay [19], 109% (inactive).
For the compound `CCOC(=O)c1ccc(N2C(=O)C(Cl)(c3ccccc3)C2c2ccco2)cc1` (centres undefined), the growth in assay [1] was 67% (inactive); in assay [2], 78.9% (inactive); in assay [3], 82.3% (inactive); in assay [4], 79.1% (inactive); in assay [5] it was 85.9% (inactive); in [6], 70.4% (inactive). The growth was 72.1% (inactive) in assay [7]; 77% (inactive) in assay [8]; 88.3% (inactive) in assay [9]; 98.7% (inactive) in assay [10]; 61.2% (inactive) in assay [11]; 95% (inactive) in assay [12]. Also, the growth was 70.8% (inactive) in assay [13]; 106% (inactive) in [14]; 91.9% (inactive) in [15]; 71.7% (inactive) in assay [16]; 88.8% (inactive) in assay [17]; 62.3% (inactive) in assay [18]. Also, the growth in [19] is 59.9% (inactive).
With `C(=N\OCCc1ccccc1)/c1ccccn1`, the growth is 95% (inactive) and 104% (inactive) in [1]; 112% (inactive) and 97.7% (inactive) in [2]; 117% (inactive) and 86.2% (inactive) in [3]; 108% (inactive) and 103% (inactive) in [20]; 112% (inactive) and 104% (inactive) in [5]; 113% (inactive) and 111% (inactive) in assay [6]. Further, the growth was 110% (inactive) and 107% (inactive) in [7]; 122% (inactive) and 101% (inactive) in [8]; 124% (inactive) and 104% (inactive) in assay [10]; 115% (inactive) and 106% (inactive) in [11]; 119% (inactive) and 109% (inactive) in [12]; 109% (inactive) and 98% (inactive) in [13]. For the same compound, the growth was 93.3% (inactive) and 89.5% (inactive) in assay [14]; 110% (inactive) and 107% (inactive) in assay [15]; 105% (inactive) and 100% (inactive) in assay [16]; 96.3% (inactive) and 85.7% (inactive) in [17]; 106% (inactive) and 94.6% (inactive) in assay [18]; 101% (inactive) and 93.1% (inactive) in assay [19].
Take `CS(=O)(=O)c1nsc(N)n1`: the growth was 107% (inactive) in assay [1]; 101% (inactive) in assay [2]; 93.2% (inactive) in assay [3]; 98% (inactive) in assay [5]; 102% (inactive) in assay [6]; 102% (inactive) in assay [7]. Also, the growth in assay [8] is 98.2% (inactive); in assay [9] it was 109% (inactive); in assay [10], 96.3% (inactive); in assay [11] it was 108% (inactive); in assay [12] it was 101% (inactive); in assay [13], 91.4% (inactive). For the same compound, the growth was 101% (inactive) in [14]; 103% (inactive) in [16]; 97.4% (inactive) in assay [17]; 106% (inactive) in assay [18]; 103% (inactive) in assay [19].
Turning to `CCOP(C)(=O)/C(Cc1ccc(OC)c(OC)c1)=N\O` (centres undefined), the growth in [1] is 104% (inactive); in assay [2] it was 106% (inactive); in assay [3] it was 88.7% (inactive); in [20], 105% (inactive); in assay [5], 106% (inactive); in assay [6] it was 96.1% (inactive). Also, the growth in assay [7] is 96% (inactive); in assay [8] it was 96.5% (inactive); in assay [10], 111% (inactive); in assay [11], 98.3% (inactive); in assay [12], 103% (inactive); in [13] it was 91.2% (inactive). Besides, the growth in assay [14] is 107% (inactive); in assay [15], 106% (inactive); in assay [16] it was 103% (inactive); in assay [17], 104% (inactive); in [18] it was 110% (inactive); in [19], 112% (inactive).
With `O=C(/C=C/C=C/c1ccc2c(c1)OCO2)N1CCCCC1`, the growth in assay [1] was 101% (inactive) and 95.3% (inactive); in assay [2] it was 99.5% (inactive) and 87.6% (inactive); in assay [3] it was 112% (inactive) and 99.4% (inactive); in [4] it was 95.1% (inactive) and 102% (inactive); in assay [5] it was 97.7% (inactive) and 90% (inactive); in assay [6], 97.7% (inactive) and 97.9% (inactive). For the same compound, the growth in [7] was 92% (inactive) and 90% (inactive); in assay [8], 97.7% (inactive) and 101% (inactive); in assay [10] it was 128% (inactive) and 57.5% (inactive); in assay [11], 78.9% (inactive) and 95.9% (inactive); in assay [12], 97.9% (inactive) and 100% (inactive); in assay [13], 88.8% (inactive) and 74.4% (inactive). In addition, the growth in assay [14] is 157% (inactive) and 175% (inactive); in assay [16], 92.6% (inactive) and 106% (inactive); in assay [17], 92.7% (inactive) and 83.6% (inactive); in [18], 109% (inactive) and 107% (inactive); in [19], 98.3% (inactive) and 84% (inactive).
`O=C(NC(CSSCC(NC(=O)OCc1ccccc1)C(=O)O)C(=O)O)OCc1ccccc1` (centres undefined): the growth in assay [1] was 90.9% (inactive) and 98.4% (inactive); in assay [2] it was 92.7% (inactive) and 96% (inactive); in assay [3], 78.4% (inactive) and 90.8% (inactive); in [4] it was 84.2% (inactive) and 97.5% (inactive); in assay [5] it was 90.5% (inactive) and 73.1% (inactive); in [6], 90% (inactive) and 102% (inactive). The growth in assay [7] is 91.5% (inactive) and 102% (inactive); in assay [8], 103% (inactive) and 95% (inactive); in assay [9], 96.6% (inactive) and 104% (inactive); in assay [10], 95.4% (inactive) and 102% (inactive); in assay [11], 94.8% (inactive); in assay [12], 83.3% (inactive) and 105% (inactive). In addition, the growth was 67.6% (inactive) and 98% (inactive) in [13]; 59.4% (inactive) in assay [14]; 88.6% (inactive) and 98.9% (inactive) in assay [15]; 72.1% (inactive) and 99.3% (inactive) in assay [16]; 68.2% (inactive) and 99% (inactive) in [17]; 87.3% (inactive) in [18]. Moreover, in assay [19], the growth is 52.1% (inactive) and 82% (inactive).
In the case of `CC(=O)C[n+]1ccccc1Sc1ccc(Cl)cc1`, the growth in assay [1] was 93.3% (inactive); in assay [2], 108% (inactive); in assay [3], 66.1% (inactive); in assay [20], 88.7% (inactive); in assay [5], 58.3% (inactive); in [6], 90.3% (inactive). The growth is 84.6% (inactive) in assay [7]; 27.6% (inactive) in assay [8]; 132% (inactive) in [10]; 103% (inactive) in assay [11]; 49.5% (inactive) in assay [12]; 60.5% (inactive) in assay [13]. Besides, the growth in assay [14] was 104% (inactive); in [15] it was 113% (inactive); in [16], 90.9% (inactive); in [17], 76.4% (inactive); in assay [18], -9.4% (active); in [19] it was 18.9% (inactive).
For the compound `CCC(C)(O)CCC(C)(O)CC` (centres undefined), the growth is 112% (inactive) in assay [1]; 113% (inactive) in [2]; 108% (inactive) in [3]; 104% (inactive) in assay [4]; 98.6% (inactive) in assay [5]; 104% (inactive) in [6]. Besides, the growth is 108% (inactive) in assay [7]; 98.1% (inactive) in [8]; 116% (inactive) in assay [10]; 99.4% (inactive) in assay [11]; 108% (inactive) in [12]; 91% (inactive) in [13]. Besides, the growth in assay [14] was 103% (inactive); in assay [15] it was 111% (inactive); in assay [16], 101% (inactive); in assay [17], 114% (inactive); in [18] it was 101% (inactive); in assay [19], 102% (inactive).
For `CC1=CC(=O)c2cccc(NC3=NCCO3)c21`, the growth in assay [1] is 102% (inactive); in [2], 101% (inactive); in [3] it was 84.6% (inactive); in [4] it was 99.5% (inactive); in assay [5] it was 89.1% (inactive); in assay [6] it was 98.2% (inactive). Also, the growth in assay [7] was 87.8% (inactive); in [8], 98.4% (inactive); in [9], 108% (inactive); in [10] it was 93.8% (inactive); in assay [11], 98.9% (inactive); in [12], 95.1% (inactive). In addition, the growth in assay [13] was 86.5% (inactive); in assay [14], 98.3% (inactive); in [15], 98.7% (inactive); in assay [16] it was 94.2% (inactive); in assay [17], 110% (inactive); in [18], 108% (inactive). For the same compound, the growth in [19] was 111% (inactive).
For the compound `Cc1onc(-c2c(F)cccc2Cl)c1-c1ncc(-c2ccc(Cl)cc2)o1`, the growth in assay [1] is 29.5% (inactive) and 16.4% (inactive); in assay [2] it was 23.3% (inactive) and 21.8% (inactive); in assay [3] it was 84% (inactive) and 62% (inactive); in [4], 41.1% (inactive); in assay [5], 31% (inactive) and 34.5% (inactive); in [6], 25.4% (inactive) and 6.61% (active). In addition, the growth is 29.7% (inactive) and 32.2% (inactive) in [7]; 12.5% (inactive) in assay [8]; 68.8% (inactive) and 50.2% (inactive) in [9]; 104% (inactive) and 80% (inactive) in assay [10]; 53% (inactive) in assay [11]; 71.9% (inactive) and 37.3% (inactive) in assay [12]. The growth was 53.4% (inactive) and 37.7% (inactive) in assay [13]; 84% (inactive) and 53.8% (inactive) in assay [14]; 46.1% (inactive) and 31.3% (inactive) in assay [15]; 14% (inactive) and 32% (inactive) in assay [16]; 69.8% (inactive) and 85.8% (inactive) in [17]; 41.5% (inactive) in assay [18]. For the same compound, the growth in assay [19] was 42.4% (inactive) and 16.1% (inactive).

The values are drawn from PubChem BioAssay (NCI).
